# Source: PubChem (National Center for Advancing Translational Sciences (NCATS))
# Only some compounds are listed: those with a hit (about 7.3% of all), similar ones and a draw of the others.
# RORg inh: qHTS for inhibitors of ROR gamma transcriptional activity; AID 2551, 2010; Potency, µM (titrated, usually from 53.6 µM), for the others: top-dose activity change, negative = inhibition, hits mostly inhibitors; 5.4% of 310,000 active; Drosophila S2 Gal4-RORgamma UAS-luciferase reporter, 20 h; also: nearly all actives have a fitted effect of over 60% in size
#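 ROR gamma transcriptional activity was tracked as Gal4-UAS luciferase output in stably transfected Drosophila Schneider cells, with compound added 1 hr before 700 uM copper sulfate induction and a 20 hr ambient-temperature incubation.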
# Tau fluor cs: Counterscreen qHTS for Inhibitors of Tau Fibril Formation, Fluorescence Polarization. tau K18 P301L Alexa594 fluorescence, heparin fibrillization. Potency, µM (highest dose often 57.7 µM), inactives show at the highest dose activity change, negative = decrease. 0.93% of 280,000 active. AID 1463, 2008; also: nearly all actives have a fitted effect of over 55% in size
#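 Human K18 P301L tau (15 uM unlabeled plus 0.24 uM Alexa 594-labeled, final) in 100 mM sodium acetate pH 7 was mixed with compound and 20 uM heparin and incubated 6 hr at 37 C.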
# Tau fibril ThT: qHTS for Inhibitors of Tau Fibril Formation, Thioflavin T Binding | Microtubule-associated protein tau (Homo sapiens), P10636 | recombinant tau K18 P301L (four-repeat tau fragment), heparin-induced fibrillization, ThT fluorescence | Potency, µM (doses to about 57.4 µM), inactives show at the top dose activity, negative = inhibition, hits mostly inhibitors | 2.1% of 270,000 active | AID 1460, 2008; also: nearly all actives have a fitted effect of over 55% in size
# Target sequence (P10636 561-689 P618L limits assumed): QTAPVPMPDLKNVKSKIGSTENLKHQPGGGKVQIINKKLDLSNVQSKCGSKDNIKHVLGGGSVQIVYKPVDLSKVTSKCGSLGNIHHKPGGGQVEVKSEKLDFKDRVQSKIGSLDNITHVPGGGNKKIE
#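 Heparin-induced fibrillization of the P301L-mutant K18 repeat-domain fragment of human tau was followed by ThT binding in quantitative high-throughput format.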
# Tau FP inhib: qHTS for Inhibitors of Tau Fibril Formation, Fluorescence Polarization | Potency, µM (titrated, usually from 57.7 µM), inactives show at the highest dose activity, negative = inhibition, usual class: inhibitors | K18 P301L tau heparin fibrillization, Alexa594 FP, 6 h | AID 1468, 2008 | 0.39% of 280,000 active | Microtubule-associated protein tau (Homo sapiens), P10636; also: nearly all actives have a fitted effect of over 55% in size
#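 Human tau K18 […] P301L fragment, 15 uM unlabeled plus 0.24 uM Alexa 594-labeled tau (final), with compound and 20 uM heparin in 100 mM sodium acetate pH 7; 6 hr at 37 C, then Alexa 594 FP read.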
# Gal4-VP16 FLuc: VP16 counterscreen qHTS for inhibitors of ROR gamma transcriptional activity. Drosophila S2 Gal4-VP16 UAS-luciferase, luminescence, 20 h. Potency, µM (doses to about 53.6 µM), for inactives: top-dose activity, negative = inhibition, most hits filed as inhibitors. 3.5% of 310,000 active. AID 2546, 2010;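 also: Gal4-VP16 expression switched on by copper sulfate through the metallothionein promoter; nearly all actives have a fitted effect of over 50% in size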
# * hit, by the source's call; ? = inconclusive; . = no result shown; ! = not confirmed by another sample; [ ] = dose if it differs, or a comment. Calls follow the shape of the dose curve; as a rule, active = well fitted curve in the direction sought with a large enough effect; inconclusive = small, poorly fitted or top-dose-only effect, or another doubt; inactive = no such curve, though single readings can be large; an effect the other way counts as inactive or inconclusive. % is scaled to controls: 0 for no effect and ±100 for the full control effect; potency is read from the fitted curve at half-maximal effect.
SMILES,RORg inh,Tau fluor cs,Tau fibril ThT,Tau FP inhib,Gal4-VP16 FLuc
CCCCn1nc(C(=O)Nc2nc3c(s2)CCCC3)c2ccccc2c1=O,11µM*,-7%,?,4%,?
CC1CN2C(c3ccc([N+](=O)[O-])cc3)=CSC2=N1 (configuration not stated),0%,.,.,.,5%
CCOc1ccc(-c2ccc(NS(=O)(=O)c3ccc(C)cc3)cc2)nn1,.,?,-4%,2%,.
Cc1ccc(CNC(=O)c2c[nH]n3c(=O)c(Cc4ccc(F)cc4Cl)c(C)nc23)cc1,.,?,28µM*,-5%,.
Cc1ccc(CCNC(=O)Cn2ccc3cc(S(=O)(=O)N4CCCC4)ccc32)cc1,21%,.,.,.,-2%
C[C@H]1OC(OC2C(O)[C@@H](O)C(OC3C(O)[C@@H](O)C(O)O[C@@H]3CO)O[C@@H]2CO)[C@H](O)C(O)C1N[C@H]1C=C(CO)[C@@H](O)[C@H](O)C1O (some centres not stated),-10%,-2%,-3%,1%,-1%
O=C(Cc1cccs1)Nc1ccccc1-c1nc2ccccc2[nH]1,1%,?,-4%,?,3%
CC[C@@]1(O)C(=O)OCc2c1cc1n(c2=O)Cc2cc3c(CN(C)C)c(O)ccc3nc2-1,?,-6%,?,-2%,?
COc1ccc(-c2nn(-c3ccccc3)cc2C(=O)Nc2ccc(C(=O)O)cc2)cc1OC,23%,.,.,.,-6%
COc1ccc(N=N/C(C(C)=O)=C(/C)O)cc1,7%,-13%,16µM*,2%,7%
COc1ccc(N2CC(C(=O)N/N=C/c3c[nH]c4ccccc34)CC2=O)cc1 (configuration not stated),-2%,?,?,10%,7%
COc1ccccc1CC(NC(C)=O)C(=O)NC1CCN(C(=O)Nc2ccccc2F)CC1 (configuration not stated),-5%,.,.,.,7%
COCc1cc(=O)[nH]c(Nc2nc(C)c3ccccc3n2)n1,-14%,-6%,?,-3%,?
Cc1cc(=O)c2c(O)c3c(O)cc(O)c4c5c(O)cc(O)c6c(O)c7c(=O)cc(C)c8c1c2c(c34)c(c65)c78,-21%,4.5µM*[quencher],14µM*,?,-18%
COc1ccccc1/C=C/C=N/n1c(-c2ccc(F)cc2)n[nH]c1=S,2µM*,-17%,-4%,-3%,-8%
N#C/C(=C1\C(=O)Nc2c(Cl)cc(Cl)cc21)c1nnc2n1CCCCC2,16µM*,-25%,16µM*,?,?
Cc1cccc(NC(=S)N(CCCN2CCOCC2)Cc2cn(C)c3ccccc23)c1,11µM*,-24%,-4%,2%,-22%
C=CCn1c(O)c(C2=c3ccccc3=NC2=O)sc1=Nc1ccc(O)cc1,-18%,13µM*[quencher],13µM*,?,?
Cc1cc(=O)[nH]c(SCC(=O)N2C(C)CCCC2C)n1 (configuration not stated),-2%,.,.,.,-8%
COC(=O)c1ccc(Nc2nc(-c3ccc(C)cc3)nc3ccccc23)cc1,.,?,-17%,3.5µM*,.
Cc1cc(C(=O)Nc2ccc(S(=O)(=O)N3CCOCC3)cc2)ccc1[N+](=O)[O-],?,.,.,.,-4%
CCOC(=O)N/N=C1/C[C@@H](O)[C@@H](O)[C@@H]2[C@@H]3C(=O)N(C[C@@H]4CCCO4)C(=O)[C@H]3CC[C@H]12,13%[10 µM],-19%[11.6 µM],-17%[11.5 µM],2%[11.6 µM],1%[10 µM]
O=[N+]([O-])c1ccc(N/N=C\c2cccn2-c2ccccc2)nc1,2.5µM*,16µM*[quencher],7.1µM*,16%,?
COc1ccc(NC(=S)Nc2ccc(OC)cc2OC)c(OC)c1,?,1%,-2%,2%,?
COc1ccc(C(C)NC(=O)Cc2cccs2)cc1OC (configuration not stated),-13%,.,.,.,-3%
COc1cccc(-c2ccnc3c(-c4ccc(F)cc4)c(C)nn23)c1,.,-29%,?,?,.
CC(/C=C1\SC(=S)N(CCC(=O)Nc2ccc(O)cc2)C1=O)=C\c1ccccc1,14µM*,.,.,.,14µM*
CC(C)Nc1nc(NC(N)=S)nc(NC(C)(C)C)n1,11µM*,-2%,0%,0%,?
